From PubChem BioAssay (EPA / NIEHS)
The source made the active and inactive calls. The calls were made as follows: active = hit-call score of the fitted dose curve at least 0.9, where 1 is the maximum; inactive = score below 0.9.

test: ATG_M_06_CIS: Attagene CIS-FACTORIAL HepG2 Assay for M06 Transcription Factor (Internal Marker) (AID 2282950); settings: HepG2 Attagene CIS-FACTORIAL M06 internal marker reporter; actives raise or lower the signal
Procedure, shortened: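 Steps: transfect HepG2 with multiplexed cis-element reporter constructs; dose chemical 24 h; extract RNA with DNase treatment; reverse-transcribe, PCR-amplify, 6-FAM label, HpaI digest; separate fragments by capillary electrophoresis. Activity fitted both directions versus DMSO.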

outcome, inactive:
CC1=CC(=O)c2ccccc2C1=O
CC(C)(C)C1CCCCC1O (configuration not stated)
CC(C)CCOCCC(C)C
CCCCCCCCCCCCCC[n+]1ccccc1
CCCCCCCC(OC)OC
O=CC(F)(F)C(F)(F)C(F)(F)C(F)F
CCCCCCCCCCCCCCC
O=C1OC(=O)C(F)(F)C1(F)F
COCN(COC)c1nc(N(COC)COC)nc(N(COC)COC)n1
CC(=O)Nc1ccc(S(N)(=O)=O)cc1
CCCCCCCCCCCC(=O)NCCCN(C)C
C=CC(C)(CCC=C(C)C)OC(C)=O (configuration not stated)
O=C(OC(=O)C(F)(F)C(F)(F)F)C(F)(F)C(F)(F)F
C[N+](C)(CCCNS(=O)(=O)CCC(F)(F)C(F)(F)C(F)(F)C(F)(F)C(F)(F)C(F)(F)F)CC(=O)[O-]
CCOC(=O)CN[C@@H](C(=O)N1CC[C@H]1C(=O)NCc1ccc(/C(N)=N/O)cc1)C1CCCCC1
CC(O)COc1ccccc1 (configuration not stated)
CCC(C)c1ccccc1O (configuration not stated)
C/C=C/C(=O)C1=C(C)CCCC1(C)C
O=C(NCc1ncc(C(F)(F)F)cc1Cl)c1c(Cl)cccc1Cl
CCCCCC(C)OC(=O)COc1ccc(Cl)c2cccnc12 (configuration not stated)
O=S(=O)(O)C(F)(F)C(F)(F)C(F)(F)C(F)(F)C(F)(F)C(F)(F)C(F)(F)C(F)(F)C(F)(F)C(F)(F)F
c1cc2cccc3c4cccc5cccc(c(c1)c23)c54
CCCCC(CC)C(=O)OCCOCCOCCOCCOC(=O)C(CC)CCCC (configuration not stated)
CCCCCCCCCCCCOC(=O)c1cc(O)c(O)c(O)c1
CCOC(C)=O
Cc1ccccc1OCC(=O)O
NCc1cccc(CN)c1
CC(C)(C)c1ccc(CCC=O)cc1
CC(=O)CC(C)C
NNc1nc(-c2ccc([N+](=O)[O-])cc2)cs1
OCC(F)(F)C(F)(F)C(F)(F)C(F)(F)C(F)(F)C(F)(F)C(F)(F)C(F)(F)C(F)(F)C(F)(F)C(F)(F)F
COC(=O)C(F)(F)C(F)(F)C(F)(F)F
CCOC=O
CCCCCCCCCCCC[N+](C)(C)CCCCCCCCCCCC
CCCCCCCCCC=CCC1CC(=O)OC1=O (configuration not stated)
FC(F)(F)C(F)(F)C(F)(F)Br
Oc1cccc2c(O)cccc12
